Screening data: PubChem BioAssay, Center for Chemical Genomics, University of Michigan
Only a selection was taken, and hits are over-represented in it overall.
Dicer processing – inhibitors of Dicer pre-microRNA processing, primary screen, biochemical, cat-ELCCA, chemiluminescence; cat-ELCCA pre-miR-21 Dicer processing; active compounds read high; z-score at 25 µM; 47,000 tested, 6% active; AID 1347074, 2019; in the data active = z-score above about 3, passing the limit was not always enough;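 also: plate controls were vehicle for no effect and no enzyme for full effect; higher signal means more uncleaved substrate so more Dicer inhibition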
Target sequence (Q9UPY3 whole entry, looked up): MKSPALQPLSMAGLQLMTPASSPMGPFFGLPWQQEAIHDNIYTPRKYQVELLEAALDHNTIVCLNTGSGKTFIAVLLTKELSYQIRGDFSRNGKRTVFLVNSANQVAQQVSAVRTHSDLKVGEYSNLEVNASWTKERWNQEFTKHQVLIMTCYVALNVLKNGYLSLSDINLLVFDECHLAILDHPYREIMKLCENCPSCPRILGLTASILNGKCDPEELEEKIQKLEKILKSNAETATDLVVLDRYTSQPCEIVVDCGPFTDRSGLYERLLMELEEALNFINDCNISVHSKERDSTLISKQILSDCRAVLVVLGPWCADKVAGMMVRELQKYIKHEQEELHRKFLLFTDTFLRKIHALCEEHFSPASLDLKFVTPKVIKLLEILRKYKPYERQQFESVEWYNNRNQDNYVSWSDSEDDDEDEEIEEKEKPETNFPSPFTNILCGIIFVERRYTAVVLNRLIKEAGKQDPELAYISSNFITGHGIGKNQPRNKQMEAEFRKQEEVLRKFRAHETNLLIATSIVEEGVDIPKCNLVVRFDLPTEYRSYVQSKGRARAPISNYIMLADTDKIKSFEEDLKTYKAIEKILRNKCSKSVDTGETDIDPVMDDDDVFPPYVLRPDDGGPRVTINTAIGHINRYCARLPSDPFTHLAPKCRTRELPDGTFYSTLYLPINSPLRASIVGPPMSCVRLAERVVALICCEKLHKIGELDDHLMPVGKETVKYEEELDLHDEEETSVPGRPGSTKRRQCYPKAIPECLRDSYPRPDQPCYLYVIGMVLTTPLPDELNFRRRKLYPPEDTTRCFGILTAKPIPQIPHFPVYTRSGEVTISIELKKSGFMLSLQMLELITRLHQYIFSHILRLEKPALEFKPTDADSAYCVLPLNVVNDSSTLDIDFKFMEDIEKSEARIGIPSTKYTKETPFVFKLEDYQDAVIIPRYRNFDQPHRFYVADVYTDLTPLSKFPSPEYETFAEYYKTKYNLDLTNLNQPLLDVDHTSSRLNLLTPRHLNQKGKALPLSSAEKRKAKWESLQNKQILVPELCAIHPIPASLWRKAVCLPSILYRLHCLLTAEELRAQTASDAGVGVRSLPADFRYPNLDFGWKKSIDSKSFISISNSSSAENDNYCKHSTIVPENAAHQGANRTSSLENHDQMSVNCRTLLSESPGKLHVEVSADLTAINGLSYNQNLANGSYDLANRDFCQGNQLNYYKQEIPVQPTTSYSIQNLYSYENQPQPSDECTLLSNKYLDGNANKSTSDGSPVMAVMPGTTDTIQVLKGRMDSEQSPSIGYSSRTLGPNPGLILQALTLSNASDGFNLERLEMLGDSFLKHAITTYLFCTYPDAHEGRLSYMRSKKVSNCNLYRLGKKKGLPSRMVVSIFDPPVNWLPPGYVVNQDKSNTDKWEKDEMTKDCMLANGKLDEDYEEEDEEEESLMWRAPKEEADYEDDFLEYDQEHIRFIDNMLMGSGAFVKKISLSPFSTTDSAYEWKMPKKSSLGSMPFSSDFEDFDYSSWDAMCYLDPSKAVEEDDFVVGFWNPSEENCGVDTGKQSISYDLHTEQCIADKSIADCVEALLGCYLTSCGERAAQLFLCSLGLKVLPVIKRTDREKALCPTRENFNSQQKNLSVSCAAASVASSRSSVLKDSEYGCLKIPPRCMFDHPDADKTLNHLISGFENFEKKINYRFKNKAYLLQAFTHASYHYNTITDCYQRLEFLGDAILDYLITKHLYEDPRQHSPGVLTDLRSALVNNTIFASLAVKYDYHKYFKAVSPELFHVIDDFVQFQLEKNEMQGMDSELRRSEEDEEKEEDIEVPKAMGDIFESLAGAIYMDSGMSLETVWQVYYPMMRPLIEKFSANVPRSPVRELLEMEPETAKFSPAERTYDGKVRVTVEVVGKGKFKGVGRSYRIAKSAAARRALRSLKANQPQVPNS
Starred values were filed as active, the others as inactive.

Cc1ccc(S(=O)(=O)NC(=O)NCCNc2nccc(C(F)(F)F)n2)cc1 was read as Dicer processing -0.94.
O=C(Nc1nc2ccc(Cl)cc2s1)C1CN(C(c2ccccc2)c2ccccc2)C1 was read as Dicer processing -0.17.
CCC1CC(C)(c2csc(Nc3ccc(C)cc3)n2)OC1=O (centres undefined) was read as Dicer processing 0.11.
`COc1ccc(C2=NNc3nc4c(c(=O)[nH]c(=O)n4C)n3C2)cc1` gave Dicer processing -2.4.
O=C(Cn1cc(C(=O)C2CC2)c2ccccc21)NC1CCCC1 was read as Dicer processing 0.27.
Screening Cn1c(=O)c2c(nc(NC3CCCCC3)n2Cc2ccccc2)n(C)c1=O returned Dicer processing 3.63*.
Screening CCOC(=O)C(O)(NC(=O)c1ccccc1Cl)C(F)(F)F (centres undefined) returned Dicer processing 0.08.
For COc1ccc(O)c(C2=NN3C(C2)c2ccccc2OC3c2ccncc2)c1 (centres undefined) the results were Dicer processing 10.5*.
For c1cc(CSc2nc3ccccc3[nH]2)nc(CSc2nc3ccccc3[nH]2)c1 the results were Dicer processing 2.61.
Cc1ccc(-c2cnc3c(-c4ccc(Cl)cc4)cnn3c2N)cc1 was read as Dicer processing 2.28.
Screening Nc1c(C(=O)N/N=C/c2ccccc2)sc2nnc(-c3ccccc3)c(-c3ccccc3)c12 returned Dicer processing 0.63.
Screening CC(C)(C)c1ccc(C2C3=C(CCCC3=O)NC3=C2C(=O)c2ccccc23)cc1 (centres undefined) returned Dicer processing 2.27.
`O=C(NCc1ccco1)c1nn2c(c1Cl)NC(c1ccc(F)cc1)CC2C(F)(F)F` (centres undefined) gave Dicer processing 4.88*.
For COC(=O)c1c(NC(=O)c2c(OC)cccc2OC)sc2c1CCC2 the results were Dicer processing 1.48.
CCOc1ccc(C2CC(=O)C3=C(C2)NC(C)=C(C(=O)OCCOC)C3c2cccs2)cc1OC (centres undefined) was read as Dicer processing -1.39.
CS(=O)(=N/C=C(\C#N)S(=O)(=O)c1ccc(C(F)(F)F)cn1)c1ccsc1 (centres undefined) was read as Dicer processing 0.64.
For Cc1cc(NC(=O)c2ccc3c(c2)OCCO3)no1 the results were Dicer processing 4.19*.
For O=C(Oc1ccc2c(=O)c(-c3ccccc3Cl)coc2c1)c1cccs1 the results were Dicer processing 0.61.
Screening O=C1C(Oc2ccccc2)C(c2ccc3c(c2)OCO3)N1Cc1ccc2c(c1)OCO2 (centres undefined) returned Dicer processing 0.72.
For Cc1ccc(CSc2ncn[nH]2)cc1 the results were Dicer processing 1.57.
O=C(O)c1cc2cc(OC(F)(F)F)ccc2[nH]1 was read as Dicer processing -1.33.
For Cc1ccc(S(=O)(=O)Nc2cc(C)c(O)c(Cl)c2)cc1 the results were Dicer processing 0.77.
Cc1cc(C)c(C#N)c(N2CCN(c3ccccc3)CC2)n1 was read as Dicer processing 3.24*.
NC(=NC(=O)c1cccc(Cn2cc(C(F)(F)F)ccc2=O)c1)c1ccc(C(F)(F)F)cc1 was read as Dicer processing -0.86.
For COC(=O)C(=O)/C=C(\O)c1c(F)c(F)c(OC)c(F)c1F the results were Dicer processing 0.75.
Cc1nc2c(=O)n(-c3ccc(F)cc3F)nc(C)c2s1 was read as Dicer processing 3.2*.
CC(C)(C)OC(=O)NCCNC(=O)Nc1ccccc1C(F)(F)F was read as Dicer processing -0.78.
O=C(NC(=O)c1c(F)cccc1F)O/N=C1\CCCc2occc21 was read as Dicer processing -0.72.
`CCOC(=O)Oc1ccc2c(=O)c(Oc3ccccc3Br)coc2c1` gave Dicer processing 0.73.
For Cc1ccc(S(=O)(=O)NC(=O)NCCNc2ncc(C(F)(F)F)cc2Cl)cc1 the results were Dicer processing -1.59.
`Clc1ccc(-n2nnnc2-c2cnc3ccccc3c2-c2ccccc2)cc1` gave Dicer processing -1.24.
CC(C)Sc1c(Cl)cccc1NC(=O)Nc1ccccc1 was read as Dicer processing -1.36.
For Cc1c(NS(=O)(=O)c2ccccc2)cc(Cl)c(O)c1C the results were Dicer processing 2.15.
`O=C(Nc1ccc(Br)cc1)c1cnn2c1NC(c1cccs1)CC2C(F)(F)F` (centres undefined) gave Dicer processing 3.21*.
For O=[N+]([O-])c1cc(Cl)ccc1S(=O)(=O)c1ccccc1 the results were Dicer processing -0.87.
For Cc1ccc(C(=O)Nc2sc3c(c2C(=O)N2CCCC2)CCC(C)C3)cc1 (centres undefined) the results were Dicer processing 1.21.
Screening O=C(O)c1coc2c1/C(=N/N1CCCCC1)CCC2 returned Dicer processing 0.82.
Screening O=c1[nH]c(=S)[nH]cc1OCc1ccccc1 returned Dicer processing 1.38.
`CCC(=O)Oc1c(C)cc(O)c2ccccc12` gave Dicer processing -1.18.
`CC(C(c1cccs1)c1c(N)n(C)c(=O)n(C)c1=O)[N+](=O)[O-]` (centres undefined) gave Dicer processing -2.37.
For Cn1c(=O)c2c(nc(NCCO)n2CC(O)COc2ccccc2)n(C)c1=O (centres undefined) the results were Dicer processing -1.55.
Cc1ccc2cc(-c3noc(-c4ccccc4C)n3)c(=O)[nH]c2c1 was read as Dicer processing 1.44.
`O=C1C2C3C=CC(C3)C2C(=O)N1c1cccc(N2C(=O)C3C4C=CC(C4)C3C2=O)n1` (centres undefined) gave Dicer processing 12.5.
CN(C)CCCN1C(=O)C(=O)/C(=C(/O)c2ccc(Br)cc2)C1c1ccc(Cl)cc1 (centres undefined) was read as Dicer processing 0.4.
For COC(=O)c1sccc1N1CC(C)(C)C1=O the results were Dicer processing -0.36.
`O=C1/C(=C\c2ccccc2)SC(=S)N1c1cccc(Br)c1` gave Dicer processing 3.98*.
CCN(CC)CCNc1nc2c(c(=O)n(C)c(=O)n2C)n1Cc1ccc(F)cc1 was read as Dicer processing 3.29*.
`COC(=O)C1=C(C)Nc2[nH]c(=O)[nH]c(=O)c2C1c1ccc(Br)cc1` (centres undefined) gave Dicer processing 1.18.
Screening Cc1cccc2c1NC(=O)C(c1ccccc1)C2=O (centres undefined) returned Dicer processing 2.93.
`O=C(Nc1ccccc1)N1CCCc2ccccc21` gave Dicer processing 3.16*.
Fc1ccc(NC(=S)Nc2ccccc2)cc1 was read as Dicer processing -0.31.
For CN(C)/C=C(\C#N)C(=O)c1cccc(C(F)(F)F)c1 the results were Dicer processing 0.98.
O=C(Cn1cc(C(=O)C2CCCCC2)c2ccccc21)NCc1ccc2c(c1)OCO2 was read as Dicer processing -0.21.
Screening COC(=O)C1=C(C)Nc2nnnn2C1c1cc(Br)ccc1OC (centres undefined) returned Dicer processing -0.18.
For CC(C)(C)c1nc2sc3c(c2c(=O)[nH]1)CCCC3 the results were Dicer processing 5.34*.
`O=C(Nc1csc(-c2cccc(Cl)c2Cl)n1)OCc1cc(Cl)cc(Cl)c1` gave Dicer processing -0.06.
Screening COC(=O)c1ccc(C2C3=C(Nc4c2c(=O)n(C)c(=O)n4C)c2ccccc2C3=O)cc1 (centres undefined) returned Dicer processing 0.93.
For Nc1cc(=O)[nH]c2nnc(SCCc3ccccc3)n12 the results were Dicer processing 4.07*.
CCCCC(=O)N(c1ccc2oc(=O)sc2c1)S(=O)(=O)c1cccs1 was read as Dicer processing -3.94.
For Cc1ccc(Cc2cn3cc(-c4ccccc4)nc3s2)cc1 the results were Dicer processing -0.16.
O=C1c2ccccc2CCC1Sc1nnc(-c2ccccc2)o1 (centres undefined) was read as Dicer processing -2.42.
